The record followed here is PubChem BioAssay (NCI).

Compounds without any hit were thinned out: in the full panel of roughly 83,000, 20% have a hit.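 Each cell line was grown in a 96-well plate and treated with one concentration of compound for 48 hours. Values below 10 were considered active.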 Values without a mark were called inactive. Activity calls are given as the source filed them.

Among the test systems are NCI-H23 lung; NCI-H226 lung; NCI-H322M lung; HOP-62 NSCLC; NCI-H460 lung; HOP-92 NSCLC; NCI-H522 lung; A549/ATCC NSCLC; 786-0 renal; COLO 205 colon; DU-145 prostate; K-562 leukemia; MALME-3M melanoma; MDA-MB-231 breast; RXF 393 renal; SF-268 CNS; SF-295 CNS; SF-539 CNS; UACC-257 melanoma; M14 melanoma.
Common to all, as to test: NCI-60 one-dose screen, 48 h (100 = growth as untreated, 0 = no growth, -100 = all killed)
Holding throughout (conditions): 10 µM unless noted

With `S=C(NCc1ccc2c(c1)OCO2)N1CCN(c2ncnc3c2oc2ccccc23)CC1`, the growth in the assay with NCI-H23 lung was 44.1%; with NCI-H226 lung it was 28.7%; in the assay with NCI-H322M lung it was 35.3%; in the assay with HOP-62 NSCLC, 30.7%; with NCI-H460 lung it was 31.8%; in the assay on HOP-92 NSCLC, 38.1%. Besides, the growth with NCI-H522 lung was 22.6%; in the assay on A549/ATCC NSCLC, 25.6%; in the assay on 786-0 renal it was 47.5%; with COLO 205 colon, 4.16% (active); in the assay on DU-145 prostate, 35.4%; with K-562 leukemia, 19.4%. For the same molecule, the growth with MALME-3M melanoma is 51.1%; in the assay on MDA-MB-231 breast it was 57.1%; in the assay with RXF 393 renal, 50.7%; in the assay on SF-268 CNS, 42.2%; with SF-295 CNS, 26.4%; in the assay with SF-539 CNS, 39.7%. In addition, the growth in the assay with UACC-257 melanoma was 9.31% (active); in the assay on M14 melanoma, 35.2%.

`COc1ccc(C(=O)c2cc(OC)c(OC)c(OC)c2)cc1/C=C/C(=O)c1ccc(F)cc1`: the growth with NCI-H23 lung is 79.7%; in the assay on NCI-H226 lung it was 90.4%; in the assay with NCI-H322M lung, 85.5%; with HOP-62 NSCLC, 95.5%; in the assay on NCI-H460 lung, 92.9%; with HOP-92 NSCLC, 69.2%. Also, the growth is 18.5% in the assay on NCI-H522 lung; 90.7% with A549/ATCC NSCLC; 77.4% with 786-0 renal; 79.3% with COLO 205 colon; 85.5% in the assay on DU-145 prostate; 9.61% (active) in the assay on K-562 leukemia. Moreover, the growth in the assay with MALME-3M melanoma was 65.6%; with MDA-MB-231 breast, 68.4%; with RXF 393 renal, 88.3%; with SF-268 CNS it was 77%; in the assay with SF-295 CNS, 84.3%; with SF-539 CNS, 51.8%. For the same molecule, the growth with UACC-257 melanoma is 86.6%; with M14 melanoma, 72.5%.

Turning to `COC1CCC(N2C(=O)CNc3ncc(-c4ccc(C(C)(C)O)nc4)nc32)CC1` (stereo not given), the growth is 15.8% with NCI-H23 lung; 8.08% (active) in the assay with NCI-H226 lung; -5.65% (active) in the assay with NCI-H322M lung; 5.54% (active) in the assay with HOP-62 NSCLC; 12.4% in the assay on NCI-H460 lung; -12% (active) in the assay with HOP-92 NSCLC. For the same molecule, the growth in the assay with NCI-H522 lung was -10.3% (active); in the assay with A549/ATCC NSCLC it was 2.75% (active); in the assay with 786-0 renal, 6.56% (active); in the assay with COLO 205 colon, -7.31% (active); with DU-145 prostate, 4.44% (active); in the assay on K-562 leukemia, 4.22% (active). The growth was -17.6% (active) in the assay on MALME-3M melanoma; 14.2% in the assay on MDA-MB-231 breast; -28.5% (active) with RXF 393 renal; 18.5% in the assay on SF-268 CNS; -15.4% (active) in the assay on SF-295 CNS; -21.9% (active) in the assay with SF-539 CNS. Further, the growth in the assay with UACC-257 melanoma was -15.8% (active); with M14 melanoma it was 2.03% (active).

Regarding `O=C(CNc1nnc(-c2ccc(Cl)cc2)o1)Nc1ccc(-c2nc3ccccc3s2)cc1`, the growth in the assay on NCI-H23 lung was 88.7%; in the assay on NCI-H226 lung it was 82.9%; with NCI-H322M lung, 95.1%; in the assay with HOP-62 NSCLC it was 107%; with NCI-H460 lung it was 99.7%; with HOP-92 NSCLC, 87.9%. Further, the growth was 77.1% in the assay on NCI-H522 lung; 95.8% in the assay on A549/ATCC NSCLC; 101% in the assay on 786-0 renal; 104% in the assay on COLO 205 colon; 98.5% in the assay on DU-145 prostate; 85.6% with K-562 leukemia. The growth in the assay on MALME-3M melanoma is 88.7%; in the assay on MDA-MB-231 breast it was 98.8%; with RXF 393 renal, 100%; in the assay on SF-268 CNS it was 77.3%; with SF-295 CNS it was 102%; with SF-539 CNS it was 97%. For the same molecule, the growth in the assay on UACC-257 melanoma is 103%; in the assay with M14 melanoma, 102%.

Regarding `C/C(=C(/c1ccc(Cl)cc1)c1ccc(OCCN2CCCCCC2)cc1)c1ccccc1`, the growth is 74.9% in the assay on NCI-H23 lung; 95.8% with NCI-H226 lung; 93.2% in the assay with NCI-H322M lung; 90.3% in the assay on HOP-62 NSCLC; 76.3% in the assay with NCI-H460 lung; 82.6% in the assay with HOP-92 NSCLC. In addition, the growth was 72.9% with NCI-H522 lung; 67.8% with A549/ATCC NSCLC; 82% in the assay on 786-0 renal; 15.9% in the assay on COLO 205 colon; 83.5% in the assay with DU-145 prostate; 22.7% with K-562 leukemia. In addition, the growth with MALME-3M melanoma was 81.7%; in the assay with MDA-MB-231 breast, 86.9%; in the assay with RXF 393 renal it was 81.4%; in the assay on SF-268 CNS, 93%; with SF-295 CNS it was 86.4%; with SF-539 CNS, 72.4%. The growth with UACC-257 melanoma was 92.2%; in the assay on M14 melanoma it was 81.4%.

For the molecule `CO[C@H]1C[C@@H]2CC[C@@H](C)[C@@](O)(O2)C(=O)C(=O)N2CCCC[C@H]2C(=O)O[C@H]([C@H](C)C[C@@H]2CC[C@@H](OP(C)(C)=O)[C@H](OC)C2)CC(=O)[C@H](C)/C=C(\C)[C@@H](O)[C@@H](OC)C(=O)[C@H](C)C[C@H](C)\C=C/C=C/C=C/1C`, the growth in the assay with NCI-H23 lung was 57.5%; with NCI-H226 lung, 40.9%; with NCI-H322M lung, 54.5%; in the assay on HOP-62 NSCLC, 28.5%; with NCI-H460 lung, 40.4%; in the assay on HOP-92 NSCLC, 36.2%. The growth in the assay with NCI-H522 lung was 31.8%; in the assay with A549/ATCC NSCLC, 34.6%; in the assay with 786-0 renal, 53.3%; in the assay with COLO 205 colon, 52.6%; with DU-145 prostate, 46%; with K-562 leukemia it was 48.4%. Also, the growth in the assay with MALME-3M melanoma was 40.4%; with MDA-MB-231 breast, 71.7%; in the assay on RXF 393 renal, 18.9%; in the assay on SF-268 CNS it was 62.9%; in the assay on SF-295 CNS it was 23.5%; in the assay with SF-539 CNS, 41.8%. Besides, the growth in the assay on UACC-257 melanoma was 30.7%; with M14 melanoma, 66.4%.

On to `COC(=O)[C@H](Cc1ccc(O)cc1)NC(=O)[C@@H](OC)[C@@H]1Cc2cc3cc(OC4CC(OC5CC(O)C(O)C(C)O5)C(O)C(C)O4)c(C)c(O)c3c(O)c2C(=O)[C@H]1OC1CC(OC2CC(OC3CC(C)(O)C(O)C(C)O3)C(O)C(C)O2)C(O)C(C)O1` (stereo not given in full), for which the growth with NCI-H23 lung is -38.6% (active); in the assay with NCI-H226 lung it was -17.6% (active); with NCI-H322M lung it was 11.1%; in the assay with HOP-62 NSCLC, 19.3%; in the assay with NCI-H460 lung it was 6.99% (active); in the assay on HOP-92 NSCLC, 12.2%. Moreover, the growth is -19.5% (active) with NCI-H522 lung; 4.32% (active) in the assay on A549/ATCC NSCLC; 1.98% (active) in the assay with 786-0 renal; -22.8% (active) in the assay on COLO 205 colon; 15.8% in the assay with DU-145 prostate; 7.28% (active) in the assay with K-562 leukemia. The growth in the assay on MALME-3M melanoma was -43% (active); with MDA-MB-231 breast, 19.5%; with RXF 393 renal, -71.5% (active); with SF-268 CNS, 20.7%; in the assay with SF-295 CNS, 7.09% (active); with SF-539 CNS, -27.1% (active). The growth in the assay with UACC-257 melanoma is 2.42% (active); with M14 melanoma, -20.2% (active).
